We go through 13 compounds from the supplement of paper PMC10646978.

± gives the standard deviation.

Holding throughout (conditions): modulator concentration 10 µM
Experiment [1] concerns RAW-Dual (murine macrophage reporter line). Kind of experiment: NF-kB reporter (SEAP) activity fold change vs agonist alone; higher = enhanced NF-kB activity. In outline:
(§1)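 RAW-Dual murine macrophage reporter cells were seeded at 50 000 per well in 384-well plates and pre-incubated 1 hour at 37 °C with compound pin-transferred to 10 μM final. After 1 hour, a PRR agonist was added and cells incubated overnight. Supernatant NF-κB (SEAP, QUANTI-Blue, 620 nm absorbance) and IRF (Lucia luciferase, QUANTI-Luc, luminescence) signals were divided by the mean agonist-only control on the same plate to give fold change. Two replicate plates were averaged, with errors by propagation.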

The test system is the same in experiment [2]. The experiment in a line: IRF reporter (Lucia luciferase) activity fold change vs agonist alone; higher = enhanced IRF activity. In outline:
as §1

Experiment [3] has the same test system. The experiment in a line: viability score (confluency relative to resting cells, overnight) (fraction); higher = more viable, active = viable (0.7 or more). In outline: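 RAW-Dual macrophages in 384-well plates were exposed overnight to compound at 10 μM final. Confluency was imaged with IncuCyte, and two confluency masks were generated with IncuCyte software over all imaged wells. The viability score is confluency expressed relative to resting cells. Compounds were called viable if both masks exceeded 70% of resting cells.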

[4] abbreviates: agonist: CpG ODN 1826 0.5 ug/mL.

As to `COc1ccc(C(=O)Nc2cccc([N+](=O)[O-])c2)cc1I`, the NF-kB reporter was 1.03 ± 0.083 in experiment [1] (setting [4]), 1.01 ± 0.071 in experiment [1] (agonist: LPS 0.1 ug/mL) and 0.95 ± 0.081 in experiment [1] (agonist: MPLA […]). In addition, the IRF reporter in experiment [2] (agonist: 3'3'-cGAMP 10 ug/mL) was found to be 0.801 ± 0.037; in experiment [2] (agonist: LPS 0.1 ug/mL), 1.02 ± 0.13; in experiment [2] (agonist: MPLA […]) it was 1.04 ± 0.23. Also, in experiment [3], the viability score is 0.997 (active).
Take `Cl.N=C(N)NC(=O)c1nc(Cl)c(N)nc1N`: the NF-kB reporter is 1.2 ± 0.18 in experiment [1] (setting [4]), 1.15 ± 0.22 in experiment [1] (agonist: LPS 0.1 ug/mL) and 0.891 ± 0.063 in experiment [1] (agonist: MPLA […]). Also, the IRF reporter in experiment [2] (agonist: 3'3'-cGAMP 10 ug/mL) came out at 0.984 ± 0.03; in experiment [2] (agonist: LPS 0.1 ug/mL), 1.4 ± 0.25; in experiment [2] (agonist: MPLA […]), 1.3 ± 0.12. In experiment [3], the viability score is 0.988 (active).
As to `COc1ccc(N(CC(=O)Nc2ccccc2C(F)(F)F)S(C)(=O)=O)cc1Cl`, the NF-kB reporter in experiment [1] (setting [4]) worked out at 0.96 ± 0.075; in experiment [1] (agonist: LPS 0.1 ug/mL) it was 1.02 ± 0.097; in experiment [1] (agonist: MPLA […]) it was 0.979 ± 0.045. The IRF reporter is 0.961 ± 0.17 in experiment [2] (agonist: 3'3'-cGAMP 10 ug/mL), 1.02 ± 0.045 in experiment [2] (agonist: LPS 0.1 ug/mL) and 1.02 ± 0.19 in experiment [2] (agonist: MPLA […]). Also, the viability score in experiment [3] is 1 (active).
On to `CCOC(=O)[C@@H](N)Cc1ccc(-c2cc(O[C@H](c3ccc(Cl)cc3-n3ccc(C)n3)C(F)(F)F)nc(N)n2)cc1.O=C(O)CNC(=O)c1ccccc1`, for which the results for the NF-kB reporter in experiment [1] (setting [4]), in experiment [1] (agonist: LPS 0.1 ug/mL) and in experiment [1] (agonist: MPLA […]) were 0.504 ± 0.06, 0.512 ± 0.053 and 0.937 ± 0.11, respectively. Also, the IRF reporter in experiment [2] (agonist: 3'3'-cGAMP 10 ug/mL) came to 0.734 ± 0.043; in experiment [2] (agonist: LPS 0.1 ug/mL), 0.787 ± 0.026; in experiment [2] (agonist: MPLA […]) it was 3.54 ± 0.34. Moreover, the viability score in experiment [3] was 0.119 (inactive).
As for `N=C(N)Nc1ccc(Cl)cc1`, the NF-kB reporter came to 1.02 ± 0.1 in experiment [1] (setting [4]), 1.05 ± 0.067 in experiment [1] (agonist: LPS 0.1 ug/mL) and 0.961 ± 0.042 in experiment [1] (agonist: MPLA […]). The IRF reporter in experiment [2] (agonist: 3'3'-cGAMP 10 ug/mL) worked out at 0.984 ± 0.08; in experiment [2] (agonist: LPS 0.1 ug/mL), 0.986 ± 0.058; in experiment [2] (agonist: MPLA […]), 0.885 ± 0.099. Besides, in experiment [3], the viability score is 0.991 (active).
Take `COc1cc2c(cc1OC)CN(CCc1ccc(NC(=O)c3cccc4c(=O)c5cccc(OC)c5[nH]c34)cc1)CC2`: the NF-kB reporter stood at 0.0904 ± 0.022 in experiment [1] (setting [4]), 1.43 ± 0.075 in experiment [1] (agonist: LPS 0.1 ug/mL) and 1.2 ± 0.088 in experiment [1] (agonist: MPLA […]). Further, the figures for the IRF reporter in experiment [2] (agonist: 3'3'-cGAMP 10 ug/mL), in experiment [2] (agonist: LPS 0.1 ug/mL) and in experiment [2] (agonist: MPLA […]) were 0.132 ± 0.0091, 1.42 ± 0.26 and 1.6 ± 0.15, respectively. Besides, the viability score in experiment [3] was 0.971 (active).
In the case of `CC1c2cccc(O)c2C(=O)C2=C(O)C3(O)C(=O)C(C(N)=O)=C(O)C(N(C)C)C3C(O)C21.Cl` (stereo unspecified), the values for the NF-kB reporter in experiment [1] (setting [4]), in experiment [1] (agonist: LPS 0.1 ug/mL) and in experiment [1] (agonist: MPLA […]) were 1.34 ± 0.32, 1.15 ± 0.058 and 1.04 ± 0.074, respectively. The IRF reporter is 0.795 ± 0.041 in experiment [2] (agonist: 3'3'-cGAMP 10 ug/mL), 1.14 ± 0.15 in experiment [2] (agonist: LPS 0.1 ug/mL) and 1.02 ± 0.12 in experiment [2] (agonist: MPLA […]). Moreover, the viability score in experiment [3] was 0.992 (active).
For the compound `CN(Cc1cnc2nc(N)nc(N)c2n1)c1ccc(C(=O)N[C@@H](CCC(=O)O)C(=O)O)cc1`, the NF-kB reporter in experiment [1] (setting [4]) was found to be 0.668 ± 0.16; in experiment [1] (agonist: LPS 0.1 ug/mL), 0.862 ± 0.28; in experiment [1] (agonist: MPLA […]), 0.764 ± 0.045. Besides, the IRF reporter in experiment [2] (agonist: 3'3'-cGAMP 10 ug/mL) amounted to 0.612 ± 0.049; in experiment [2] (agonist: LPS 0.1 ug/mL), 1.02 ± 0.35; in experiment [2] (agonist: MPLA […]), 0.993 ± 0.16. Also, the viability score in experiment [3] is 0.574 (inactive).
As to `O=c1ncnc2[nH][nH]cc1-2`, the values for the NF-kB reporter in experiment [1] (setting [4]), in experiment [1] (agonist: LPS 0.1 ug/mL) and in experiment [1] (agonist: MPLA […]) were 0.832 ± 0.071, 0.865 ± 0.043 and 1.13 ± 0.13, respectively. For the same compound, the IRF reporter in experiment [2] (agonist: 3'3'-cGAMP 10 ug/mL) worked out at 0.979 ± 0.059; in experiment [2] (agonist: LPS 0.1 ug/mL) it was 1.17 ± 0.07; in experiment [2] (agonist: MPLA […]) it was 1.31 ± 0.15. Moreover, the viability score in experiment [3] is 1.02 (active).
For the compound `O=C(Nc1cccnc1)c1ccc(OC2CCOCC2)nc1`, the NF-kB reporter in experiment [1] (setting [4]) stood at 1.08 ± 0.37; in experiment [1] (agonist: LPS 0.1 ug/mL), 0.97 ± 0.06; in experiment [1] (agonist: MPLA […]), 1 ± 0.063. In addition, the IRF reporter was 0.912 ± 0.046 in experiment [2] (agonist: 3'3'-cGAMP 10 ug/mL), 1.05 ± 0.13 in experiment [2] (agonist: LPS 0.1 ug/mL) and 1.3 ± 0.14 in experiment [2] (agonist: MPLA […]). The viability score in experiment [3] was 0.99 (active).
As for `CCOC(=O)c1ncn2c1CN(C)C(=O)c1cc(F)ccc1-2`, the NF-kB reporter in experiment [1] (setting [4]) was determined as 1.26 ± 0.22; in experiment [1] (agonist: LPS 0.1 ug/mL), 1.03 ± 0.28; in experiment [1] (agonist: MPLA […]), 0.975 ± 0.058. For the same compound, the IRF reporter was 0.912 ± 0.029 in experiment [2] (agonist: 3'3'-cGAMP 10 ug/mL), 1.2 ± 0.27 in experiment [2] (agonist: LPS 0.1 ug/mL) and 1.16 ± 0.088 in experiment [2] (agonist: MPLA […]). Further, the viability score in experiment [3] is 0.995 (active).
With `CNC(=O)[C@@H](NC(=O)[C@H](CC(C)C)[C@H](O)C(=O)NO)C(C)(C)C`, the NF-kB reporter in experiment [1] (setting [4]) came out at 1.29 ± 0.097; in experiment [1] (agonist: LPS 0.1 ug/mL) it was 1.15 ± 0.13; in experiment [1] (agonist: MPLA […]), 0.996 ± 0.021. In addition, the IRF reporter was determined as 0.868 ± 0.048 in experiment [2] (agonist: 3'3'-cGAMP 10 ug/mL), 0.983 ± 0.11 in experiment [2] (agonist: LPS 0.1 ug/mL) and 1 ± 0.13 in experiment [2] (agonist: MPLA […]). In experiment [3], the viability score is 1.01 (active).
For `CC(C)Cn1c(=O)n(C)c(=O)c2[nH]cnc21`, the NF-kB reporter worked out at 1.41 ± 0.11 in experiment [1] (setting [4]), 1.01 ± 0.055 in experiment [1] (agonist: LPS 0.1 ug/mL) and 1.08 ± 0.026 in experiment [1] (agonist: MPLA […]). The IRF reporter in experiment [2] (agonist: 3'3'-cGAMP 10 ug/mL) was 0.849 ± 0.049; in experiment [2] (agonist: LPS 0.1 ug/mL), 0.88 ± 0.12; in experiment [2] (agonist: MPLA […]), 0.884 ± 0.21. Besides, the viability score in experiment [3] was 0.983 (active).
